The text below walks through data of article PMC5540273 (PLoS ONE, 2017).

Some results are limits rather than exact numbers.

For one test, the system named is T1, DMPK2.
T1 construct: gene CDC42BPG

Another test has as its system T2, DCAMKL3.
T2 construct: gene DCLK3

A further test deals with T3, DRAK1.
T3 construct: gene STK17A
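Further: kd values determined as follow-up on hits from a single-replicate KINOMEscan panel screen.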

For the molecule `CNCc1ccc2nc(NC(=O)c3ccc(C(C)(C)C)cc3)cn2c1`, in the test on CSNK1G3, the Kd (as a rule, the concentration at which binding is half-saturated) is over 10000 nM.
For the molecule `Cc1ccc(NC(=O)Nc2ccc(Cl)cc2)cc1-c1ccc(C(=O)Nc2ccncc2)cc1` [GSK1398472], the Kd was determined as 6700 nM in the test on CSF1R and 73 nM in the test with DDR1.
Regarding `Cc1ccc(NC(=O)c2ccc(Cl)cc2)cc1-c1ccc(C(=O)Nc2ccncc2)cc1` [GSK1398467], the Kd is 880 nM with CSF1R, 710 nM in the test on DDR1 and over 10000 nM in the test with EPHA3.
With `Cc1ccc(NC(=O)Nc2ccccc2)cc1-c1ccc(C(=O)Nc2ccncc2)cc1` [GSK1398471], the results for the Kd with CSF1R and in the test on DDR1 were 3300 nM and 180 nM, respectively.
On to `COc1cccc(C2=C(Nc3cc(Cl)c(O)c(Cl)c3)C(=O)NC2=O)c1` [SB-390767], for which the Kd with CSNK1G1 and in the test with DDR1 was over 10000 nM in each case.
On to `CCCCc1nn2ncccc2c1-c1ccnc(NC2CC2)n1` [GW684374], for which the Kd with CSNK1D turned out to be 480 nM; with CSNK1E, 2900 nM.
On to `Fc1ccc(-c2nc3n(c2-c2ccncc2)CCS3)cc1` [GI98581], for which the Kd in the test on CSNK1A1 was determined as 260 nM; in the test on CSNK1D, 83 nM; with CSNK1E, 180 nM; with DMPK2 it was 1200 nM.
Regarding `CC[C@@H]1CO[C@H](C(=O)Nc2ccccc2)CN1c1cc(-c2ccc3c(N)n[nH]c3c2)nc(NC)n1` [GSK2376236], the Kd with DCAMKL3 came out at 570 nM; in the test with DRAK1, 220 nM.
As to `CC(C)c1cc(-c2ccc3c(N)n[nH]c3c2)nc(N)n1` [GSK2250882], the Kd in the test with DRAK1 stood at 29 nM.
On to `Cc1cccc2c(-c3ccncn3)c(-c3ccc(F)cc3)nn12` [GW515532], for which the Kd in the test with CSNK1D was 1200 nM; in the test with CSNK1E, 3400 nM; in the test on CSNK1G3, over 10000 nM.
On to `Cn1cncc1-c1cc2c(Nc3ccc(OCc4ccccc4)cc3)ncnc2cn1` [GW281179], for which the Kd in the test with DRAK1 is over 10000 nM; in the test with EGFR it was 10 nM.
For the molecule `CC(=O)c1c(C)c2cnc(Nc3ccc(N4CCNCC4)cn3)nc2n(C2CCCC2)c1=O`, the Kd in the test on CSNK1E and in the test on DMPK2 was over 10000 nM each time.
